Assay results taken from the supplement of paper PMC6992640.
± gives the standard deviation of the averaged measurements.

Columns and labels:
Test in all cases: cell viability (% of vehicle); higher = less cytotoxic
Details in all cases: 10 µM; 72 h
HCI01 = test system: HCI01 (cells of a triple-negative basal-like breast cancer xenograft)
HCI03 = test system: HCI03 (cells of an ER-positive luminal breast cancer xenograft)
HCI09 = test system: HCI09 (cells of a triple-negative luminal androgen receptor type breast cancer xenograft)
HCI11 = test system: HCI11 (cells of an ER-positive luminal breast cancer xenograft)
HCI13 = test system: HCI13 (cells of an ER-positive luminal breast cancer xenograft)
HCI16 = test system: HCI16 (cells of a triple-negative basal-like breast cancer xenograft)
UCD52 = test system: UCD52 (cells of a triple-negative basal-like breast cancer xenograft)
WHIM2 = test system: WHIM2 (cells of a triple-negative basal-like breast cancer xenograft)
WHIM30 = test system: WHIM30 (cells of a triple-negative basal-like breast cancer xenograft)
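Further: PDX cells carrying CMV promoter-driven luciferase, viability read as total photon flux per second by IVIS imaging following D-luciferin, vehicle control 0.1% DMSO.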

SMILES | cell viability (HCI01) | cell viability (HCI03) | cell viability (HCI09) | cell viability (HCI11) | cell viability (HCI13) | cell viability (HCI16) | cell viability (UCD52) | cell viability (WHIM2) | cell viability (WHIM30)
O=CC(O)C(O)C(O)CO (configuration not stated) [Xylose] | 70.5 ± 35 | 96.1 | 91.8 ± 13 | 90.9 | 104 ± 18 | 108 | 83 ± 1.1 | 94.5 ± 4.8 | 129 ± 0.16
Cc1cnc(NC(=O)C2=C(O)c3ccccc3S(=O)(=O)N2C)s1 [Meloxicam (Mobic)] | 104 ± 10 | 125 | 96.1 ± 18 | 102 | 124 ± 5 | 88.8 | 80.5 ± 6.5 | 94 ± 12 | 81.3 ± 13
CC1=C(CC(=O)O)c2cc(F)ccc2C1=Cc1ccc(S(C)=O)cc1 (configuration not stated) [Sulindac] | 92.1 ± 23 | 89.2 | 81.5 ± 4.2 | 76.2 | 108 ± 0.55 | 119 | 97.3 ± 3.1 | 88.7 ± 6.6 | 104 ± 13
C1CNCCN1.C[C@@]12CC[C@H]3c4ccc(OS(=O)(=O)O)cc4CC[C@H]3[C@H]1CCC2=O [Estropipate] | 89.8 ± 7.5 | 173 | 81.6 ± 11 | 95.3 | 159 ± 20 | 104 | 104.03 ± 0.037 | 91.3 ± 27 | 98.27 ± 0.36
CN(CC=CC#CC(C)(C)C)Cc1cccc2ccccc12 [Terbinafine] | 105 ± 5.9 | 114 | 136 ± 70 | 108 | 111 ± 26 | 139 | 106 ± 3 | 73.1 ± 24 | 117 ± 3.4
CCCCC1C(=O)N(c2ccccc2)N(c2ccccc2)C1=O [Phenylbutazone] | 89.4 ± 24 | 129 | 86.7 ± 11 | 97.2 | 127.3 ± 0.28 | 120 | 88.9 ± 1.4 | 89 ± 23 | 119 ± 3.8
CCCC1CC(C(=O)NC(C(C)Cl)C2OC(SC)C(O)C(O)C2O)N(C)C1.Cl (configuration not stated) [Clindamycin HCl] | 101 ± 7.5 | 122 | 99.45 ± 0.17 | 104 | 88.2 ± 19 | 142 | 117 ± 2.3 | 106 ± 33 | 122 ± 2.6
CC(=O)NC(CS)C(=O)O (configuration not stated) [Acetylcysteine] | 91.6 ± 7.3 | 113 | 94.3 ± 16 | 90 | 97.3 ± 27 | 118 | 89.98 ± 0.47 | 124 ± 1.8 | 96.8 ± 14
CC12CCC3c4ccc(O)cc4CCC3C1CCC2OC(=O)CCC1CCCC1 (configuration not stated) [Estradiol Cypionate] | 168 ± 2.2 | 101 | 96.6 ± 4.5 | 93.1 | 180 ± 16 | 147 | 92 ± 6.5 | 110 ± 10 | 130 ± 12
COc1cc2ncnc(Nc3ccc(F)c(Cl)c3)c2cc1OCCCN1CCOCC1 [Gefitinib (ZD1839)] | 95.6 ± 51 | 55.3 | 77.9 ± 22 | 110 | 63.3 ± 1.6 | 94.8 | 52.2 ± 1.3 | 47.8 ± 2.2 | 128.3 ± 1.1
CCOC(=O)C(CCc1ccccc1)NC1CSC(c2cccs2)CN(CC(=O)O)C1=O.Cl (configuration not stated) [Temocapril HCl] | 80.7 ± 40 | 103 | 106 ± 31 | 82.3 | 116 ± 9.8 | 101 | 88.7 ± 3.7 | 99 ± 12 | 114 ± 13
Nc1nc(CC(=O)Nc2ccc(CCNCC(O)c3ccccc3)cc2)cs1 (configuration not stated) [Mirabegron (YM178)] | 127 ± 6.3 | 109 | 136 ± 51 | 107 | 140 ± 13 | 137 | 82.2 ± 9.6 | 97 ± 19 | 132 ± 4.2
CCCCCCNC(=O)n1cc(F)c(=O)[nH]c1=O [Carmofur] | 110 ± 5.8 | 103 | 67.7 ± 9.4 | 131 | 80.9 ± 6.8 | 108 | 109 ± 41 | 92.5 ± 38 | 120 ± 17
CNC(=O)C(NC(=O)C(CC(C)C)C(O)C(=O)NO)C(C)(C)C (configuration not stated) [Marimastat] | 138 ± 9.7 | 111 | 78.3 ± 3 | 118 | 72.6 ± 8.9 | 127 | 101 ± 16 | 105 ± 10 | 117 ± 13
Cc1ccc(C(=O)c2cc(O)c(O)c([N+](=O)[O-])c2)cc1 [Tolcapone] | 70.6 ± 40 | 52.5 | 14.6 ± 1.4 | 57.5 | 64.16 ± 0.48 | 84.2 | 71.6 ± 18 | 117 ± 26 | 120 ± 7.5
CN1CCCC(n2nc(Cc3ccc(Cl)cc3)c3ccccc3c2=O)CC1.Cl (configuration not stated) [Azelastine HCl] | 142 ± 46 | 106 | 101 ± 1.3 | 69.2 | 113 ± 22 | 116 | 57.6 ± 17 | 78.7 ± 8.4 | 94.9 ± 6.3
CCCNC1CCc2nc(N)sc2C1 (configuration not stated) [Pramipexole] | 122 ± 25 | 111 | 113 ± 5.7 | 110 | 163 ± 2.5 | 151 | 114 ± 20 | 101.5 ± 0.41 | 100 ± 12
O=C(O)c1cc(-c2ccccc2)nc2ccccc12 [Cinchophen] | 157 ± 2.4 | 125 | 104 ± 7.1 | 107 | 111 ± 1.3 | 124 | 120 ± 4.4 | 138 ± 6.4 | 139 ± 28
COc1ccc(O)cc1 [Mequinol] | 91 ± 10 | 108 | 101 ± 13 | 70.4 | 124 ± 32 | 118 | 71 ± 7.1 | 96.5 ± 20 | 100 ± 2.8

SMILES | cell viability (HCI01) | cell viability (HCI03) | cell viability (HCI09) | cell viability (HCI11) | cell viability (HCI13) | cell viability (HCI16) | cell viability (UCD52) | cell viability (WHIM2) | cell viability (WHIM30)
CCOC(=O)c1ncn2c1CN(C)C(=O)c1cc(F)ccc1-2 [Flumazenil] | 114 ± 6.3 | 106 | 89.6 ± 18 | 96.8 | 93.9 ± 2.9 | 92.5 | 118 ± 17 | 103 ± 7.5 | 142 ± 15
Oc1ccc(OC2CCCCO2)cc1 (configuration not stated) [Deoxyarbutin] | 103 ± 22 | 138 | 127 ± 11 | 112 | 84.9 ± 5.5 | 145 | 129 ± 4.3 | 132 ± 34 | 117 ± 11
Cc1cn(C2CC(O)C(CO)O2)c(=O)[nH]c1=O (configuration not stated) [Telbivudine] | 125 ± 3.9 | 128 | 141 ± 78 | 115 | 164 ± 67 | 99.4 | 95.5 ± 9.2 | 94.1 ± 16 | 124 ± 24
S=c1nc[nH]c2nc[nH]c12 [Mercaptopurine (6-MP)] | 108 ± 4.9 | 104 | 116 ± 6 | 81.6 | 92.3 ± 12 | 74.9 | 91.6 ± 4.2 | 99.3 ± 24 | 118 ± 32
Cc1nccn1CC1CCc2c(c3ccccc3n2C)C1=O.Cl (configuration not stated) [Ondansetron HCl] | 126 ± 18 | 123 | 93.6 ± 9.8 | 111 | 96.7 ± 2.7 | 104 | 80.3 ± 1 | 83.9 ± 22 | 128 ± 9.2
C1N2CN3CN1CN(C2)C3 [Methenamine] | 89.3 ± 14 | 127 | 101 ± 14 | 90.8 | 177 ± 29 | 104 | 90.2 ± 4.5 | 91.8 ± 2.4 | 142 ± 4.7
N#CC(c1ccc(Cl)cc1)c1c(Cl)cc(-n2ncc(=O)[nH]c2=O)cc1Cl (configuration not stated) [Diclazuril] | 98.7 ± 32 | 119 | 64 ± 57 | 95.3 | 59.1 ± 10 | 123 | 96.3 ± 31 | 115 ± 19 | 161 ± 11
Cc1ccc(-n2nc(C(C)(C)C)cc2NC(=O)Nc2ccc(OCCN3CCOCC3)c3ccccc23)cc1 [BIRB 796 (Doramapimod)] | 138 ± 41 | 89.6 | 93.5 ± 19 | 71.1 | 48.5 ± 3.4 | 87.4 | 62.1 ± 7 | 89.8 ± 8 | 103 ± 18
c1ccc(-c2ccc(C(c3ccccc3)n3ccnc3)cc2)cc1 (configuration not stated) [Bifonazole] | 93.4 ± 4.3 | 108 | 74 ± 1.6 | 95.3 | 84.3 ± 22 | 108 | 149 ± 50 | 121 ± 1.4 | 126 ± 20
CN(C)CC(c1ccc(O)cc1)C1(O)CCCCC1 (configuration not stated) [Desvenlafaxine] | 84 ± 2.4 | 118 | 92.5 ± 18 | 80.5 | 90.1 ± 13 | 126 | 92.2 ± 9.2 | 79.9 ± 7.9 | 124 ± 7.7
CS(=O)(=O)Nc1ccc([N+](=O)[O-])cc1Oc1ccccc1 [Nimesulide] | 146 ± 23 | 117 | 80.56 ± 0.45 | 104 | 109 ± 4.1 | 144 | 81.5 ± 15 | 107 ± 13 | 92.5 ± 2.9
COc1cc2c(cc1OC)C(=O)C(CC1CCN(Cc3ccccc3)CC1)C2.Cl (configuration not stated) [Donepezil HCl] | 137 ± 8.8 | 89.9 | 113 ± 5 | 106 | 152.6 ± 0.61 | 147 | 66.1 ± 6.9 | 86.1 ± 4 | 107 ± 14
Cc1ccnc(NS(=O)(=O)c2ccc(N)cc2)n1 [Sulfamerazine] | 100 ± 36 | 131 | 88.41 ± 0.75 | 84.2 | 103 ± 8.7 | 111 | 86.8 ± 8.5 | 75.2 ± 10 | 99.5 ± 6
CCN1CCCC1CNC(=O)c1cc(S(=O)(=O)CC)c(N)cc1OC (configuration not stated) [Amisulpride] | 189 ± 32 | 126 | 108 ± 14 | 100 | 82.7 ± 0.84 | 159 | 116 ± 15 | 122 ± 4 | 139 ± 2.1
OCC1OC(OC2(CCl)OC(CCl)C(O)C2O)C(O)C(O)C1Cl (configuration not stated) [Sucralose] | 112 ± 2.4 | 128 | 91.4 ± 5.3 | 89.1 | 70 ± 4.5 | 140 | 70.9 ± 6.8 | 124 ± 30 | 110 ± 7.1
Cc1cc(NS(=O)(=O)c2ccc(N)cc2)no1 [Sulfamethoxazole] | 115 ± 29 | 127 | 107 ± 30 | 95.4 | 120 ± 1.2 | 154 | 99.6 ± 4.2 | 117.5 ± 0.64 | 196 ± 4
Cl.O=C(c1ccc(OCCN2CCCCC2)cc1)c1c(-c2ccc(O)cc2)sc2cc(O)ccc12 [Raloxifene HCl] | 163 ± 35 | 71.2 | 33.7 ± 1.3 | 116 | 50.8 ± 3 | 182 | 80.5 ± 3.9 | 44 ± 7.1 | 156.6 ± 1.1
Cl.O=S(=O)(c1cccc2cnccc12)N1CCCNCC1 [Fasudil (HA-1077) HCl] | 81.6 ± 18 | 93.4 | 69.3 ± 9.2 | 76.2 | 79.6 ± 5.5 | 122 | 60.4 ± 9.9 | 87.3 ± 2.9 | 92.1 ± 12
Cl.O=c1n(CCCN2CCN(c3cccc(Cl)c3)CC2)nc2ccccn12 [Trazodone HCl] | 112 ± 11 | 123 | 95.5 ± 16 | 101 | 104 ± 9.6 | 148 | 89.05 ± 0.23 | 105 ± 23 | 192 ± 16
